# Data taken from article PMC12864922, “TDP-43 directly inhibits mRNA accumulation in neurites through modulation of mRNA stability”.
# Over roughly 9,900 sequences, “r (bound/input frequency ratio)” has its median near 0.7; the highest 2% begin near 6.5. The sample as a whole holds a higher share of the highest values than the screen did.
# B1: ENSMUSG00000061578.90|Ksr2|236:240 (ssRNA)
# RNA: GGGAGUUCUACAGUCCGACGAUCGCUUCGAUAUCCGCAUGCUAUCUGAUUUUAGAGGUCCCAUUCCAAGAUGGAAGUCACCGGUUGCCGCUGAGCACACAAUUCUGAAGGACAGUAGGCAGUCCUGCAGGUCUUUUUUAGCACAGGGCCUCUCUGGGGACCAGUCCCUGGCCUUCACCCUUCUCCCAUUUUGUAAGAACACUGUUCUAACUCACCUCAUGCCCACGCUACCCUGGGCAACUGGAGAACACCAUAGCGUUUCAGCUGAUGUGACAUUUGCACACACCUUUACCAGUUCACCAUCCUCUUGCGGUCGCACUAGUGUGGAAUUCUCGGGUGUCAAGG
# B2: ENSMUSG00000090935.515|Synj2bp (ssRNA)
# RNA: GGGAGUUCUACAGUCCGACGAUCGCUUCGAUAUCCGCAUGCUAUGGAGGCCCAGUGUCUGCUACCCUUCUUGUAUCUGAUGGCAUGGGUAACAGCUCUGCCAUGGGCCUGCUUACUUCUAGUAUUCACCUCAGGGCUUGGAAAUUGGUUUUGAAAGGCUUUUAGACAUAGAAAGUAAAACUAAUGGCAAGGAGGAUAAAACACUGUUGUGUGUUGUAUUGUUGAUCUAAAUAAAAAAUAUCAUUGGUAGAAGUUUUACUUUGGUUGAUAAGGAUUCUGAUAACAUUUGGGUCUCCUUAGGAAACUCUUGCGGUCGCACUAGUGUGGAAUUCUCGGGUGUCAAGG
# B3: ENSMUSG00000031028.314|Tub|85:89 (ssRNA)
# RNA: GGGAGUUCUACAGUCCGACGAUCGCUUCGAUAUCCGCAUGCUAUUUCUAGAGGGCAGUAGGACUUCCAUGCUGGGGCUGGCCUAUCUCCUGAUGAAAGAUUACAGUGCCAUCUCCUUCCCAUAGUUCACACACUGCCCUCCCUCCCUGACUUUAUAGGGAGAAAUCUCCUGACAUUAGAGGUGAUAGAAACCAGAGCUUUAGUCUAGUCAGGCUGUUUCUCUGGGUUGACAAGUUUAAGGUUGAACAGGCUGAUUUCUGGAAUCUCAUGAGUGGAGGGGACCCUGGUGGUUAAGAGCGGAACUCUCUUGCGGUCGCACUAGUGUGGAAUUCUCGGGUGUCAAGG
# B4: ENSMUSG00000029636.395|Wasf3|50:54 (ssRNA)
# RNA: GGGAGUUCUACAGUCCGACGAUCGCUUCGAUAUCCGCAUGCUAAAUCUACAGAUCGCAAGGUUGUUUUAUAUUAUCCCCUUAUAGUGUUCCAACACAAUUGUAGCUGAGUUUCAGAUACGGUAUUUUCUCAUAGUGUAAACUCAGGCAGAUGAAUAGCUGGAGAGUGGGUGGAUGGAUGGGUGAGUAUAUGGGUAGAUAAAUGGAUGAGUGGAUGGGUGGGUUAGGUGGGUAAGUAGCUAGGUGGAUGGGUGGGUGGAUACAUGGAUGAGUGGAUGGGUGGAUUGGUGGGUGAGUGGAUAGGUCUCUUGCGGUCGCACUAGUGUGGAAUUCUCGGGUGUCAAGG
# B5: ENSMUSG00000029636.397|Wasf3 (ssRNA)
# RNA: GGGAGUUCUACAGUCCGACGAUCGCUUCGAUAUCCGCAUGCUAGCAAGGUUGUUUUAUAUUAUCCCCUUAUAGUGUUCCAUGUGUAUUGUAGCUGAGUUUCAGAUACGGUAUUUUCUCAUAGUGUAAACUCAGGCAGAUGAAUAGCUGGAGAGUGGGUGGAUGGAUGGGUGAGUAUAUGGGUAGAUAAAUGGAUGAGUGGAUGGGUGGGUUAGGUGGGUAAGUAGCUAGGUGGAUGGGUGGGUGGAUACAUGGAUGAGUGGAUGGGUGGAUUGGUGGGUGAGUGGAUAGGUGAAUGGAUGAUACUCUUGCGGUCGCACUAGUGUGGAAUUCUCGGGUGUCAAGG
# B6: ENSMUSG00000029636.415|Wasf3 (ssRNA)
# RNA: GGGAGUUCUACAGUCCGACGAUCGCUUCGAUAUCCGCAUGCUAAGUGGGUGGAUGGAUGGGUGAGUAUAUGGGUAGAUAAAUGGAUGAGUGGAUGGGUGGGUUAGGUGGGUAAGUAGCUAGGUGGAUGGGUGGGUGGAUACAUGGAUGAGUGGAUGGGUGGAUUGGUGGGUGAGUGGAUAGGUGAAUGGAUGAUAGGUGGUGGAUGGUUGAGUGGGUGGAUUCAUGAUGGAUGGAUGGAUGGAUGGAUGGAUGGAUGGAUGGAUGAGUGGAUGGAUAAUAGGUUGAUGGGUGGAUAGGUAGAUCUCUUGCGGUCGCACUAGUGUGGAAUUCUCGGGUGUCAAGG
# B7: ENSMUSG00000029636.403|Wasf3 (ssRNA)
# RNA: GGGAGUUCUACAGUCCGACGAUCGCUUCGAUAUCCGCAUGCUAAUGUGUAUUGUAGCUGAGUUUCAGAUACGGUAUUUUCUCAUAGUGUAAACUCAGGCAGAUGAAUAGCUGGAGAGUGGGUGGAUGGAUGGGUGAGUAUAUGGGUAGAUAAAUGGAUGAGUGGAUGGGUGGGUUAGGUGGGUAAGUAGCUAGGUGGAUGGGUGGGUGGAUACAUGGAUGAGUGGAUGGGUGGAUUGGUGGGUGAGUGGAUAGGUGAAUGGAUGAUAGGUGGUGGAUGGUUGAGUGGGUGGAUUCAUGAUGGACUCUUGCGGUCGCACUAGUGUGGAAUUCUCGGGUGUCAAGG
# B8: ENSMUSG00000029636.410|Wasf3 (ssRNA)
# RNA: GGGAGUUCUACAGUCCGACGAUCGCUUCGAUAUCCGCAUGCUAGUGUAAACUCAGGCAGAUGAAUAGCUGGAGAGUGGGUGGAUGGAUGGGUGAGUAUAUGGGUAGAUAAAUGGAUGAGUGGAUGGGUGGGUUAGGUGGGUAAGUAGCUAGGUGGAUGGGUGGGUGGAUACAUGGAUGAGUGGAUGGGUGGAUUGGUGGGUGAGUGGAUAGGUGAAUGGAUGAUAGGUGGUGGAUGGUUGAGUGGGUGGAUUCAUGAUGGAUGGAUGGAUGGAUGGAUGGAUGGAUGGAUGGAUGAGUGGAUGCUCUUGCGGUCGCACUAGUGUGGAAUUCUCGGGUGUCAAGG
# B9: ENSMUSG00000029636.411|Wasf3 (ssRNA)
# RNA: GGGAGUUCUACAGUCCGACGAUCGCUUCGAUAUCCGCAUGCUAACUCAGGCAGAUGAAUAGCUGGAGAGUGGGUGGAUGGAUGGGUGAGUAUAUGGGUAGAUAAAUGGAUGAGUGGAUGGGUGGGUUAGGUGGGUAAGUAGCUAGGUGGAUGGGUGGGUGGAUACAUGGAUGAGUGGAUGGGUGGAUUGGUGGGUGAGUGGAUAGGUGAAUGGAUGAUAGGUGGUGGAUGGUUGAGUGGGUGGAUUCAUGAUGGAUGGAUGGAUGGAUGGAUGGAUGGAUGGAUGGAUGAGUGGAUGGAUAAUCUCUUGCGGUCGCACUAGUGUGGAAUUCUCGGGUGUCAAGG
# B10: ENSMUSG00000029636.392|Wasf3|68:72 (ssRNA)
# RNA: GGGAGUUCUACAGUCCGACGAUCGCUUCGAUAUCCGCAUGCUACAUUUCAUGCUUAUACUUAAUCUACAGAUCGCAAGGUUGUUUUAUAUUAUCCCCUUAUAGUGUUCCAACACAAUUGUAGCUGAGUUUCAGAUACGGUAUUUUCUCAUAGUGUAAACUCAGGCAGAUGAAUAGCUGGAGAGUGGGUGGAUGGAUGGGUGAGUAUAUGGGUAGAUAAAUGGAUGAGUGGAUGGGUGGGUUAGGUGGGUAAGUAGCUAGGUGGAUGGGUGGGUGGAUACAUGGAUGAGUGGAUGGGUGGAUUGCUCUUGCGGUCGCACUAGUGUGGAAUUCUCGGGUGUCAAGG
# B11: ENSMUSG00000029636.401|Wasf3|14:18 (ssRNA)
# RNA: GGGAGUUCUACAGUCCGACGAUCGCUUCGAUAUCCGCAUGCUAUUAUAGUGUUCCAACACAAUUGUAGCUGAGUUUCAGAUACGGUAUUUUCUCAUAGUGUAAACUCAGGCAGAUGAAUAGCUGGAGAGUGGGUGGAUGGAUGGGUGAGUAUAUGGGUAGAUAAAUGGAUGAGUGGAUGGGUGGGUUAGGUGGGUAAGUAGCUAGGUGGAUGGGUGGGUGGAUACAUGGAUGAGUGGAUGGGUGGAUUGGUGGGUGAGUGGAUAGGUGAAUGGAUGAUAGGUGGUGGAUGGUUGAGUGGGUGGCUCUUGCGGUCGCACUAGUGUGGAAUUCUCGGGUGUCAAGG
# B12: ENSMUSG00000029636.393|Wasf3|62:66 (ssRNA)
# RNA: GGGAGUUCUACAGUCCGACGAUCGCUUCGAUAUCCGCAUGCUAAUGCUUAUACUUAAUCUACAGAUCGCAAGGUUGUUUUAUAUUAUCCCCUUAUAGUGUUCCAACACAAUUGUAGCUGAGUUUCAGAUACGGUAUUUUCUCAUAGUGUAAACUCAGGCAGAUGAAUAGCUGGAGAGUGGGUGGAUGGAUGGGUGAGUAUAUGGGUAGAUAAAUGGAUGAGUGGAUGGGUGGGUUAGGUGGGUAAGUAGCUAGGUGGAUGGGUGGGUGGAUACAUGGAUGAGUGGAUGGGUGGAUUGGUGGGUCUCUUGCGGUCGCACUAGUGUGGAAUUCUCGGGUGUCAAGG
# B13: ENSMUSG00000029636.416|Wasf3 (ssRNA)
# RNA: GGGAGUUCUACAGUCCGACGAUCGCUUCGAUAUCCGCAUGCUAUGGAUGGAUGGGUGAGUAUAUGGGUAGAUAAAUGGAUGAGUGGAUGGGUGGGUUAGGUGGGUAAGUAGCUAGGUGGAUGGGUGGGUGGAUACAUGGAUGAGUGGAUGGGUGGAUUGGUGGGUGAGUGGAUAGGUGAAUGGAUGAUAGGUGGUGGAUGGUUGAGUGGGUGGAUUCAUGAUGGAUGGAUGGAUGGAUGGAUGGAUGGAUGGAUGGAUGAGUGGAUGGAUAAUAGGUUGAUGGGUGGAUAGGUAGAUGAGUGACUCUUGCGGUCGCACUAGUGUGGAAUUCUCGGGUGUCAAGG
# B14: ENSMUSG00000029636.408|Wasf3 (ssRNA)
# RNA: GGGAGUUCUACAGUCCGACGAUCGCUUCGAUAUCCGCAUGCUAUAUUUUCUCAUAGUGUAAACUCAGGCAGAUGAAUAGCUGGAGAGUGGGUGGAUGGAUGGGUGAGUAUAUGGGUAGAUAAAUGGAUGAGUGGAUGGGUGGGUUAGGUGGGUAAGUAGCUAGGUGGAUGGGUGGGUGGAUACAUGGAUGAGUGGAUGGGUGGAUUGGUGGGUGAGUGGAUAGGUGAAUGGAUGAUAGGUGGUGGAUGGUUGAGUGGGUGGAUUCAUGAUGGAUGGAUGGAUGGAUGGAUGGAUGGAUGGAUGCUCUUGCGGUCGCACUAGUGUGGAAUUCUCGGGUGUCAAGG
# B15: ENSMUSG00000029636.407|Wasf3 (ssRNA)
# RNA: GGGAGUUCUACAGUCCGACGAUCGCUUCGAUAUCCGCAUGCUAAUACGGUAUUUUCUCAUAGUGUAAACUCAGGCAGAUGAAUAGCUGGAGAGUGGGUGGAUGGAUGGGUGAGUAUAUGGGUAGAUAAAUGGAUGAGUGGAUGGGUGGGUUAGGUGGGUAAGUAGCUAGGUGGAUGGGUGGGUGGAUACAUGGAUGAGUGGAUGGGUGGAUUGGUGGGUGAGUGGAUAGGUGAAUGGAUGAUAGGUGGUGGAUGGUUGAGUGGGUGGAUUCAUGAUGGAUGGAUGGAUGGAUGGAUGGAUGGACUCUUGCGGUCGCACUAGUGUGGAAUUCUCGGGUGUCAAGG
# Biological target: TDP-43 (Homo sapiens, UniProt Q13148 1-414)
# Assay: RNA Bind-n-Seq with designed 260-mer pool; 25 mM Tris-HCl, 150 mM KCl, 3 mM MgCl2, BSA (printed 500 mg/mL), 20 units/mL SUPERase IN; pH not stated; 500 nM RNA pool, 1 h, 4 C; TDP-43 5, 50, 500 nM; high values mean tight binding
# Details: protein: recombinant; tags: SBP (GST cleaved off with PreScission; pGEX-GST-SBP)
# Summary of the method: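 An in vitro-transcribed pool of 260-nt 3′ UTR oligos (500 nM) was incubated for 1 h at 4 °C with recombinant SBP-tagged TDP-43 at 5, 50 or 500 nM held on streptavidin beads. The buffer contained 25 mM Tris-HCl, 150 mM KCl, 3 mM MgCl2, BSA and SUPERase IN. Biotin-eluted bound RNA was sequenced, and binding, R, is each oligo's normalized read abundance in the bound sample over that in input.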
# TDP-43, sequence (Q13148 whole entry): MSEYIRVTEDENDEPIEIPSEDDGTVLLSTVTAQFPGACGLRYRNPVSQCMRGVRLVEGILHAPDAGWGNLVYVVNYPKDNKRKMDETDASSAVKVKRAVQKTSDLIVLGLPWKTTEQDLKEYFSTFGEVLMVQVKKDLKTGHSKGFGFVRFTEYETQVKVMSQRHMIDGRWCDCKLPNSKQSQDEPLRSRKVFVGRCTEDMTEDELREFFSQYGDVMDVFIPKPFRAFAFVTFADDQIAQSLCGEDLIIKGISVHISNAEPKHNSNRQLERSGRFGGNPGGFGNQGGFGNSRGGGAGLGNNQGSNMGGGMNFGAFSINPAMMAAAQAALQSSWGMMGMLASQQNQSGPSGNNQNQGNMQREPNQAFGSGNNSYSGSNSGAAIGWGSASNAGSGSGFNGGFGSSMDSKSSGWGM
row,Binder,binding signal
1,B1,0.502 R (bound/input frequency ratio)
2,B2,0.412 R (bound/input frequency ratio)
3,B3,1.56 R (bound/input frequency ratio)
4,B4,4.72 R (bound/input frequency ratio)
5,B5,4.09 R (bound/input frequency ratio)
6,B6,2.19 R (bound/input frequency ratio)
7,B7,15.4 R (bound/input frequency ratio)
8,B8,2.97 R (bound/input frequency ratio)
9,B9,7.25 R (bound/input frequency ratio)
10,B10,4.14 R (bound/input frequency ratio)
11,B11,4.07 R (bound/input frequency ratio)
12,B12,6.94 R (bound/input frequency ratio)
13,B13,6.38 R (bound/input frequency ratio)
14,B14,20.3 R (bound/input frequency ratio)
15,B15,3.52 R (bound/input frequency ratio)
